Structures are written as SMILES. In all, about 96,000 compounds went through this assay and about 19,000 (20%) were called active. The list is a sample of the results. Values without a mark were called inactive.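 The calls were made as follows: active = blocking of liver enzyme CYP2C9 beyond about 50% at 5 µM (limit read from the data); inactive = the rest.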

A word on the inhibition: it is the drop in the measured response relative to a control, in per cent.

Sequence of Cytochrome P450 2C9 (Homo sapiens) (P11712 whole entry, looked up): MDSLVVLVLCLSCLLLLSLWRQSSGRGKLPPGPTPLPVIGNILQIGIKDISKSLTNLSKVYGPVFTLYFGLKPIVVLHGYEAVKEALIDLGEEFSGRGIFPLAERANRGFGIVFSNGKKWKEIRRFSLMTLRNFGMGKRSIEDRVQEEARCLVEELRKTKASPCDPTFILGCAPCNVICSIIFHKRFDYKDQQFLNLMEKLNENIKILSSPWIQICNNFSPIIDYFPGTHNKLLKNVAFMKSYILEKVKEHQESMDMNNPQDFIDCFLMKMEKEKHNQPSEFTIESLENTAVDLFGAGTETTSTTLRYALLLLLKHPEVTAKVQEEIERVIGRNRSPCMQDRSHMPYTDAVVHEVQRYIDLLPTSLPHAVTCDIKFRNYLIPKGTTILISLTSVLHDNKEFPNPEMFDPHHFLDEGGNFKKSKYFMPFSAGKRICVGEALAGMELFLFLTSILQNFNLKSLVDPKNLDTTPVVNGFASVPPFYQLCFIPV

The assay has as its target Cytochrome P450 2C9 (Homo sapiens) (UniProt P11712). The assay can be described thus: blockers of cytochrome P450 2C9 activity – biochemical, luminescence, ADME assay, primary screen (AID 777). Conditions: CYP2C9 Supersomes, luciferin-H conversion, at 5 µM, hits give high values.
As for `CN1CCN(c2cc(=O)n(-c3ccc(Cl)cc3)c(=O)[nH]2)CC1`, the inhibition was -7.8%.
Under `CCOC(=O)N1CCC(NC(=O)C(C)n2c3ccccc3c3cnn(C)c(=O)c32)CC1` (stereo unspecified) stands 4.8%; under `O=C(O)CCN=C1CCc2ccccc2N1`, 3.6%; under `c1nc(COc2nsnc2N2CCOCC2)cs1`, 4.4%.
Regarding `COc1ccccc1N=C(C)C1=C(O)COC1=O`, the inhibition is -5.3%.
On to `CCCCNc1ccc(C(=O)Nc2cccc(C)n2)cc1[N+](=O)[O-]`, for which the inhibition was -11.4%.
The result for `CC(C)NC(=O)c1ccc(Sc2ccccc2)c([N+](=O)[O-])c1` reads 51% (active).
In the case of `COc1ccc(C(=O)NNC(=O)c2cnccn2)cc1[N+](=O)[O-]`, the inhibition is 0.1%.
On to `CCOc1ccc(S(=O)(=O)Nc2ccc(S(=O)(=O)Nc3cc(OC)ccc3OC)cc2)cc1`, for which the inhibition is 84% (active).
The result for `CCOc1ccc(CC(=O)Nc2ccc(S(=O)(=O)Nc3cc(C)on3)cc2)cc1OCC` reads 7.3%; that for `CCOc1ccc(C(=O)Nc2cc(OC)ccc2OC)cc1`, -113%; that for `CCOc1ccc(S(=O)(=O)Nc2nc3cc(OC)ccc3s2)cc1`, 84.7% (active).
As for `CCOc1ccc(NS(=O)(=O)c2ccc(OCC(=O)NCCCOC)cc2)cc1`, the inhibition is 40.8%.
Under `COc1ccc2nc(NC(=O)c3ccc(Br)s3)sc2c1` stands 1.5%; under `CCn1c(CNc2ccc(OC)cc2)nnc1SCC(=O)c1ccc(OC)cc1`, 25.4%.
As for `Cc1ccc(S(=O)(=O)c2c(N)n(C)c3nc4ccccc4nc23)cc1`, the inhibition was 14.2%.
The result for `Cc1noc(C)c1C(=O)N1CCOCC1` reads -7.1%; that for `O=C(NCCCCCCNC(=O)NCc1ccco1)NCc1ccco1`, -11.1%; that for `Fc1ccc(CSc2nnc(-c3cc4c(s3)-c3ccccc3CC4)o2)cc1`, 52.4% (active).
The result for `CC(=O)Cc1nsc(NC(=O)c2ccc(COc3ccc(C)cc3)o2)n1` reads 64.4% (active).
With `Cc1ccc(Nc2nc(CSc3nnnn3-c3ccccc3)cc(=O)[nH]2)cc1`, the inhibition was 42.5%.
The result for `Cc1ccc(CNC(=O)CCCNC(=O)c2ccc(Cl)cc2)n1C` reads 80.5% (active); that for `CCc1cc(C(c2ccccc2OC)N2CCOCC2)c(NC(=O)c2ccccc2)s1` (stereo unspecified), 85.2% (active); that for `O=C(NC1CCCCC1)c1cc([N+](=O)[O-])ccc1N1CCOCC1`, 1.4%.
Regarding `Brc1ccc(C2=CC(c3ccco3)n3ncnc3N2)cc1` (stereo unspecified), the inhibition is 3.2%.
The result for `CCOC(=O)N1CCC(NC(=O)CN2C(=O)COc3ccc(C(C)(C)C)cc32)CC1` reads 10.3%; that for `CC(NC(=O)c1cc(-c2ccccc2)on1)c1ccccc1` (stereo unspecified), -23.7%; that for `COc1ccccc1-n1cnc2cc(C(=O)NCC3CCCO3)ccc21` (stereo unspecified), -36.5%.
For the compound `COc1ccc(-c2n[nH]c(C)c2-c2ccc(OC)c(OC)c2)c(O)c1`, the inhibition was 98.8% (active).
`Cc1cc(Br)ccc1NC(=O)C1CCCO1` (stereo unspecified): the inhibition was -2.8%.
Regarding `NS(=O)(=O)c1cccnc1Nc1cccc(Cl)c1`, the inhibition was 5.6%.

The values above are taken from PubChem BioAssay AID777 (Sanford-Burnham Center for Chemical Genomics, 2007).
